Source: PubChem (National Center for Advancing Translational Sciences (NCATS))
Vaccinia Venus: inhibitors of vaccinia virus (Venus reporter). Vaccinia virus Venus reporter expression, fluorescence. Potency, µM (doses to about 36.5 µM), inactives show at the top dose activity change, negative = inhibition, hits mostly inhibitors. 0.46% of 330,000 active. AID 720580; calls by dose curve; tested in A549 cells; note: potency is the fitted concentration of half-maximal effect; nearly all actives have a fitted effect of over 30% in size
HCMV inh: blocks human cytomegalovirus replication; 4.5% of 410,000 active; AID 1259415; HFF cells, HCMV-luciferase reporter, 72 h; stronger effect = lower value; activity change, negative = inhibition, % at 57.5 µM; in the data active = activity change below about -60%; inconclusive = no clear call, values can overlap the other calls; inactive = above about -39%
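Compounds were evaluated in HFFs infected with an HCMV luciferase reporter virus (MOI 1 PFU/cell). Luciferase in lysates collected 72 h post infection served as the replication measure.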
FMDV antiviral: blocks foot and mouth disease virus; AID 1159524; 1.2% of 410,000 active; Potency, µM (top dose mostly 57.9 µM), without a hit: at the highest dose activity change, negative = inhibition, hits mostly inhibitors; FMDV antiviral cell-based qHTS; calls by dose curve; tested in HEK293T cells; note: read-out not given here; potency is the fitted concentration of half-maximal effect; nearly all actives have a fitted effect of over 45% in size
Marburg entry inh: Marburg virus entry inhibition; Marburg virus pseudotyped entry inhibition, cell reporter; Potency, µM (top dose mostly 37.8 µM), for the others: at the highest dose activity change, negative = inhibition, usual class: inhibitors; 1.8% of 300,000 active; calls by dose curve; tested in HEK293 cells; note: potency is the fitted concentration of half-maximal effect
Lassa entry inh: Lassa virus entry inhibition; Lassa virus pseudotype entry inhibition, cell reporter; Potency, µM (titrated, usually from 37.9 µM), inactives show at the top dose activity change, negative = inhibition, usual class: inhibitors; 1.2% of 300,000 active; calls by dose curve; tested in HEK293 cells; note: potency is the fitted concentration of half-maximal effect; nearly all actives have a fitted effect of over 50% in size
VACV mCherry inh: vaccinia inhibition (mCherry reporter). Vaccinia virus mCherry reporter infection, fluorescence. Potency, µM (highest dose often 36.5 µM), inactives show at the top dose activity change, negative = inhibition, hits mostly inhibitors. 0.63% of 310,000 active. AID 720579; calls by dose curve; tested in A549 cells; note: potency is the fitted concentration of half-maximal effect; nearly all actives have a fitted effect of over 35% in size
* marks the source's active call; other numbers are inactive results; i = inactive; ? = inconclusive; / = no result shown; ! = repeats disagree; [ ] = another dose, or the depositor's remark. In the library only some 6.5% were active in any assay of this set; here they are far more common. % is set by controls: 0 for no effect and ±100 for the full control effect.

SMILES	Vaccinia Venus	HCMV inh	FMDV antiviral	Marburg entry inh	Lassa entry inh	VACV mCherry inh
CC1=Nc2cc(C(=O)NCc3ccco3)ccc2Sc2ccc(C)cc21	?	-92*	7%	-41%	?	?
CC(C)CO/N=C1/C[C@@H](O)[C@@H](O)[C@@H]2[C@@H]3C(=O)N(C[C@@H]4CCCO4)C(=O)[C@H]3CC[C@H]12	/	/	/	10%[14.2 µM]	/	/
Cc1cccc2cc(C#N)c(SCC(=O)N3CC(=O)Nc4ccccc43)nc12	?	-96*	?	?	?	/
C=CCOC(=O)C1(C(NC(=O)OC)c2ccccc2)C(=O)Cc2ccccc21 (stereo not given)	/	/	/	-21%[14.2 µM]	/	/
CCOC(=O)c1c(NC(=O)/C=C/C(=O)O)sc(C)c1-c1ccc(C)c(C)c1	/	-27	32µM*	?	?	/
CC1Cc2ccccc2N1C(=O)CSc1nncn1C (stereo not given)	-4%	35	-12%	-2%[46.1 µM]	11%[46.1 µM]	-6%
NC(=S)N/N=C/c1ccc2cccc(OCc3ccccc3)c2n1	?	-68*	-22%	?	?	?
CCOC(=O)C1=C(CNCc2ccccc2)NC(=O)NC1c1ccc(C)cc1 (stereo not given)	-12%	-70*	-22%	-24%[46.1 µM]	-16%[46.1 µM]	-15%
CCN1C(=O)/C(=C/c2ccc(C)s2)NC1=S	-11%	-23	7%	19%[46.1 µM]	6%	-22%
Nc1ncc(Br)nc1NC1CCOCC1	/	44	/	/	/	/
Clc1cccc(Cl)c1C[n+]1cccc2ccccc21	-18%	-81*	?	?	?	-28%
O=c1nc(N/N=C/c2c[nH]c3ccccc23)cn[nH]1	-17%	0	8%	8.9µM*	?	-27%
O=C(Nc1nnc(C2CCCCC2)s1)C1CCN(C(=O)c2ccco2)CC1	?	/	/	/	/	-14%
O=C1OCCN/C1=C/C(=O)c1ccccc1	/	/	/	5%[14.2 µM]	/	/
CC(C)c1ccc(C(=O)NC2=NCCS2)cc1	-8%	68	-13%	7.3µM*	16µM*	i
CCCCC[C@H]1C[C@@H](CC#CCN2CCOCC2)C(=O)O1	/	/	/	10%	/	/
COc1ccc(NC(=O)c2ccc3c(=O)n4c(nc3c2)CCCCC4)cc1	-13%	-30	-8%	15%[46.1 µM]	?	-11%
CN1CCN(S(=O)(=O)c2ccc(Sc3nnnn3-c3ccccc3)c([N+](=O)[O-])c2)CC1	-5%	12	20µM*	?	15%	-13%
O=S(=O)(c1ccc(Br)cc1)c1nnn2c1nc(Nc1cccc(C(F)(F)F)c1)c1sccc12	-22%	1	-12%	/	-18%[46.1 µM]	-1%
CC[C@@H]1CN2CCc3cc(OC)c(OC)cc3[C@H]2C[C@@H]1C[C@H]1NCCc2cc(OC)c(OC)cc21	/	/	/	0.33µM*	/	/
CCOc1cc(/C=C/C(=O)c2ccc(C)cc2)ccc1OCC(=O)N(C)C	?	-97*	?	?	?	?
COc1ccc(-c2noc(CC(=O)N(C)c3cccc(C)c3)n2)cc1	-7%	-13	-26%	/	-15%[46.1 µM]	-14%
Cn1cc(NC(=O)CCl)cn1	?	-84*	?	?	?	?
CN(C)CCOc1ccc2c(c1)C(=O)C(=Cc1ncc([N+](=O)[O-])n1C)C2	?	-98*	-5%	/	/	?
CSc1nc2c(=O)[nH]cnc2s1	/	-9	/	/	/	/
SMILES	Vaccinia Venus	HCMV inh	FMDV antiviral	Marburg entry inh	Lassa entry inh	VACV mCherry inh
CCCNC(=O)OC[C@H]1O[C@H](CCON=C(C)CCN2CCCCc3nc(C)c(C)cc32)C=C[C@H]1Oc1ccc(OC)cc1	/	/	/	-26%[14.2 µM]	/	/
CN(C)c1cc(-c2cccc(NS(C)(=O)=O)c2)ncn1	/	/	0%	/	/	/
CCCCCCCCCC[n+]1ccc(/C=C/c2c[nH]c3ccccc23)c2ccccc21	i	/	/	/	/	i
CC(=O)c1cccc(NC(=O)c2ccc(S(=O)(=O)N3CCCCC3)cc2)c1	-19%	?	?	?	-1%	-4%
CC(C)Oc1ccc(C(=O)NC2=NCCS2)cc1	-6%	61	-24%	8.9µM*	?	i
Cc1cccc(CSc2ncc(Cl)c(C(=O)Nc3sc4c(c3C#N)CCCC4)n2)c1	4%	13	8%	29%[46.1 µM]	2%[46.1 µM]	-6%
CN1C[C@H](C(=O)N[C@]2(C)O[C@@]3(O)[C@@H]4CCCN4C(=O)[C@H](Cc4ccccc4)N3C2=O)CC2c3cccc4[nH]cc(c34)C[C@H]21 (stereo not given in full)	-8%	-19	-2%	/	/	-5%
CC(C)Oc1cccc(C(=O)C2CCCN(Cc3ccc(Oc4ncccn4)cc3)C2)c1 (stereo not given)	-4%	?	?	?	-25%	-17%
O=C(CCc1ccccc1)NCC1(c2ccccc2)CCCC1	-23%	-4	-21%	5.6µM*	?	-3%
CC1CCN(S(=O)(=O)c2ccc3nc(Nc4cccc(F)c4)ccc3c2)CC1	-24%	-102*	-11%	/	-21%[46.1 µM]	?
Cc1ccc(S(=O)(=O)N2CCOCC2)cc1NC(=O)COC(=O)CNC(=O)c1ccc(Cl)cc1Cl	-12%	-68*	-12%	24%	9%	i
CCn1cc2nc(SCc3ccc(F)cc3)n(CCc3ccccc3)c(=O)c2n1	-16%	-21	0%	/	?	-26%
Cc1cc(O)c(C(C)C)cc1C1(c2cc(C(C)C)c(O)cc2C)OC(=O)c2ccccc21	?	-103*	?	?	?	?
O=S(=O)(/C=C/C=C/S(=O)(=O)c1ccccc1)c1ccccc1	14µM*	-78*	7.9µM*	?	1µM*	?
CC(=O)Nc1ccc(NC(=O)Cn2c(=O)n(-c3ccccc3)c(=O)c3oc4ccccc4c32)cc1	-10%	0	-11%	?	-1%	3%
COC(=O)Cc1[nH]n(-c2ccccc2)c(=O)c1C(C)=Nc1ccccc1	-2%	?	57%	18%[46.1 µM]	19%	-7%
O=C(Nc1ccc(N2CCOCC2)cc1)c1ccc(Cl)c(S(=O)(=O)N2CCCCC2)c1	/	-63*	?	/	/	/
Cc1cc(C)c(NC(=O)CC(=O)c2ccccc2)c(Cl)c1	2%	?	-11%	4%[46.1 µM]	22%[46.1 µM]	i
C#C[C@]1(O)CC[C@H]2[C@@H]3CCC4=Cc5oncc5CC4(C)[C@H]3CCC21C (stereo not given in full)	/	/	/	21µM*	?	/
COc1ccc(OC)c(S(=O)(=O)N(C)CC(=O)N2CCN(c3cccc(Cl)c3)CC2)c1	-26%	-103*	?	?	-8%	/
C#CCN1C(=O)[C@]2(O[C@H](COc3ccccc3)CC3=C2CCC3)c2ccccc21	/	/	/	-41%[14.2 µM]	?	/
COc1cccc(NC(=O)c2sc3nc(C)c(C(=O)Nc4ccc(C)cc4C)c(-c4ccc(C)o4)c3c2N)c1	-5%	-4	4%	?	?	-1%
COc1ccc(CCNC(=O)COc2ccc(S(=O)(=O)NC3CCCCC3)cc2Cl)cc1OC	-19%	-62*	-24%	?	-5%	-17%
Cc1onc(-c2ccccc2)c1C(=O)Nc1cc(C(F)(F)F)ccc1N1CCOCC1	?	-34	-26%	?	?	?
COc1ccc(-c2cccc3c2OC(CNC(=O)c2ccccc2-n2cccn2)C3)nn1 (stereo not given)	8%	/	-2%	/	/	-6%
